In PubChem BioAssay AID435005 (Broad Institute, 2010):
The whole screen tested about 300,000 compounds, of which about 2,400 (0.8%) were called active. This is one part of a sample in which actives are shown more often than they occur.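 Rule for the calls: active = Every replicate reaches about 75%, or at least half do and their mean reaches it too (limit read from the data); inconclusive = At least half of replicates reach the limit but their mean does not; inactive = Under half of replicates reach the limit.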

test: inhibitors of cytokine-induced beta cell apoptosis, primary screen, luminescence (AID 435005); details: INS-1E cytokine-induced death, ATP luminescence, 48 h; hits give high values; concentration not given here;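 note: 0% = cytokine-treated negative control wells and 100% = positive control rescue; higher means more ATP so stronger rescue from cytokine killing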

| Compound | protection from apoptosis |
| --- | --- |
| CCC(=O)c1ccc(OCC(=O)N2CCN(CC(=O)Nc3ccc(C)cc3)CC2)cc1 | 4.28% (inactive) |
| Clc1cccc(Cl)c1Cl | 5.51% (inactive) |
| CCOc1cccc(=NC2CCCCC2)c2c(C)[nH]c(C)c12 | 115% (active) |
| COC(=O)C1=C(c2ccc(F)cc2OCc2ccccc2)C[C@@H]2CC[C@H]1N2C(=O)NCc1ccc(OC)c(OC)c1 | -1.83% (inactive) |
| C[C@]12CC[C@H](O)CC1=C([N+](=O)[O-])CC1C2CC[C@@]2(C)C1CC[C@@H]2O (stereo not given in full) | -1.49% (inactive) |
| C[C@]12CCC3C(CC[C@H]4C[C@@H](O)CC[C@]34C)C1C[C@@H](O)[C@H]2O (stereo not given in full) | 0.154% (inactive) |
| CCCCCCCCCCCCn1ccc(=N)cc1 | 117% (active) |
| O=C1C2(Cl)C3(Cl)C4(Cl)C(Cl)(Cl)C5(Cl)C3(Cl)C1(Cl)C5(Cl)C24Cl (stereo not given) | -14.2% (inactive) |
| C[C@]12CCC3C(CC[C@H]4C[C@@H](O)CC[C@]34C)C1CC[C@@H]2O (stereo not given in full) | 1.25% (inactive) |
| COC(=O)C1=C(c2ccccc2OCc2ccccc2)C[C@@H]2CC[C@H]1N2C(=O)NCc1ccc(OC)cc1 | -9.52% (inactive) |
